Measurements taken from PubChem BioAssay (NCATS).
Results filed as inconclusive are left out. Active and inactive are the calls of the source. Unless noted, the call rests on the fitted dose curve; in most records, active means well fitted curve in the direction sought with a large enough effect; inconclusive means small, poorly fitted or top-dose-only effect, or another doubt; inactive means no such curve, though single readings can be large; an effect the other way counts as inactive or inconclusive.

Tests used:
[1] = AP1 Signaling Pathway (AID 357; active means well fitted curve in either direction with a large enough effect, not every such curve was filed as active;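 further: ME-180 reporter cells stimulated with EGF at its EC50 level; on the % scale 0 is the no-effect control and ±100 the full control effect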); details: ME-180 AP-1-bla reporter, EGF-induced, beta-lactamase ratio, 5 h; at 7.69 µM (top of the series) unless noted
In short: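 Cells are seeded overnight, exposed to compound titrations and an EC50 level of EGF for 5 hours at 37 °C, then loaded with CCF4 dye for 2.5 hours. Beta-lactamase activity under the AP-1 element is read as a blue/green ratio.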

[2] = target: Cytochrome P450 1A2 (Homo sapiens) (UniProt P05177); assay: p450-cyp1a2 (AID 410; calls by dose curve;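 further: -100% = full effect of reference inhibitor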)
Chain of Cytochrome P450 1A2 (Homo sapiens) (P05177 whole entry, looked up): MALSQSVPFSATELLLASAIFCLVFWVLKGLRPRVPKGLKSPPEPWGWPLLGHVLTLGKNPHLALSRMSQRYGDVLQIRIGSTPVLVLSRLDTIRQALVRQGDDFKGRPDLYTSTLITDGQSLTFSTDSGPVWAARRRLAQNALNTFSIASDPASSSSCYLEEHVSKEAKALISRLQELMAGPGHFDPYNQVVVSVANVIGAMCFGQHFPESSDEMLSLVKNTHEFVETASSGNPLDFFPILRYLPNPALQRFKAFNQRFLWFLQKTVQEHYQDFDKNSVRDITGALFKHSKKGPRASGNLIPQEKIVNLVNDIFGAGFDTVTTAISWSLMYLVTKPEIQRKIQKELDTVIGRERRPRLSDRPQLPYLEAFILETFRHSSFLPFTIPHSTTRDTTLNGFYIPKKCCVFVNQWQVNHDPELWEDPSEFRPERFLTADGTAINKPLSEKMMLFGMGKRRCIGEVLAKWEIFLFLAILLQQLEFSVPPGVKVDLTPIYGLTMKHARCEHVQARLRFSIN
In short: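 Read-out is luminescence from luciferin produced by CYP1A2 demethylation of Luciferin-ME (100uM, at Km). Detection reagent stopped the 60 min NADPH-dependent reaction; signals were normalized to 57 uM furafylline.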

[3] = NFAT Signaling Pathway (AID 444; active means well fitted curve in either direction with a large enough effect, not every such curve was filed as active;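 further: carbachol stimulus at about its EC50 of 1 µM final; on the % scale 0 is the no-effect control and ±100 the full control effect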); details: Jurkat NFAT-bla M1, carbachol, beta-lactamase ratio, 5 h; at 7.69 µM (top of the series) unless noted
In short: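 Jurkat cells with NFAT-driven β-lactamase reporter and co-expressed M1 receptor, stimulated with carbachol (final 1 uM, ~EC50), compound titration, 5 h at 37 °C. CCF4 loaded 1 h at RT; 460/530 nm ratio gave %activity and AC50.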

[4] = Stat Signaling Pathway (AID 446; active means well fitted curve in either direction with a large enough effect, not every such curve was filed as active;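 further: ME-180 cervical cancer cells given 40 pM IL-6 alongside compound; SIE-controlled beta-lactamase reporter measured as 460/530 nm FRET emission ratio; on the % scale 0 is the no-effect control and ±100 the full control effect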); details: ME-180 (cervical carcinoma) SIE beta-lactamase reporter, IL-6 stimulated, 5 h; at 7.69 µM (top of the series) unless noted
In short: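 Emission at 460 and 530 nm (excitation 405 nm) reports SIE-controlled beta-lactamase in ME-180 cells. Cells received compound with 40 pM IL-6 for 5 hrs at 37 C; data scaled between 300 pM IL-6 and 125 nM JAK-inhibitor controls.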

[5] = target: Glucocorticoid receptor (Homo sapiens) (UniProt P04150); assay: GR-GFP Redistribution (AID 450;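 active means compounds whose dose series gives a full or clear partial fitted curve of increased nuclear translocation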; further: potency means the concentration at half of the fitted maximal effect); details: U2OS GR-GFP nuclear translocation, laser cytometry, 2 h
Chain of Glucocorticoid receptor (Homo sapiens) (P04150 whole entry, looked up, the tested form may be a part): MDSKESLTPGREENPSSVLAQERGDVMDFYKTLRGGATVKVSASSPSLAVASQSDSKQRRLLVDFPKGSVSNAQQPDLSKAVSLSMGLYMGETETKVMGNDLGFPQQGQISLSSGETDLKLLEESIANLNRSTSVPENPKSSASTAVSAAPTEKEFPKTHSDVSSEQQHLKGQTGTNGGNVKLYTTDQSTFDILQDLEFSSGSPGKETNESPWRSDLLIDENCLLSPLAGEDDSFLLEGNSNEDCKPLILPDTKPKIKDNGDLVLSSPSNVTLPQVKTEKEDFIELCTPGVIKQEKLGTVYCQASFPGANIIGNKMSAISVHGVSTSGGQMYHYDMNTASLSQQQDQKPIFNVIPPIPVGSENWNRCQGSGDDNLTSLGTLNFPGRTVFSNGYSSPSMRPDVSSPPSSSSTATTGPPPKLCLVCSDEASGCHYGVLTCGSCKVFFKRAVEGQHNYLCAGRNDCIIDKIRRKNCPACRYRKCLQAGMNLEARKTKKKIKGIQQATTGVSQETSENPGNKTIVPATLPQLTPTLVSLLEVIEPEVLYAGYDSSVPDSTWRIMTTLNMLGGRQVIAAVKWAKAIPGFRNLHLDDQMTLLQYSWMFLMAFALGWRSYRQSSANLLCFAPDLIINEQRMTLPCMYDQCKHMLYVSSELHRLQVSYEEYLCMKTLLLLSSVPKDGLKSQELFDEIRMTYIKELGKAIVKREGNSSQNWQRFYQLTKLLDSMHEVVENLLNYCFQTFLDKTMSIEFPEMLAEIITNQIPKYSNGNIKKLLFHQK

[6] = target: Glucocorticoid receptor (Homo sapiens) (UniProt P04150); assay: GR-EFC Redistribution (AID 451; calls by dose curve; further: potency means the concentration at half of the fitted maximal effect); details: CHO-K1 GR-EFC translocation, beta-gal luminescence, 2 h
In short: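 CHO-K1 cells expressing nuclear EA and GR-ED fragments of b-gal; compounds titrated up to 46 uM final, 2 h at 37 C. GR nuclear translocation read as complemented b-gal luminescence after 1 h RT detection.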

[7] = target: Mitogen-activated protein kinase 10 (Mus musculus) (UniProt Q61831); assay: JNK3 AlphaScreen Assay (AID 530; active means well fitted curve in either direction with a large enough effect, not every such curve was filed as active;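 further: kinase came from lysate of stimulated human HepG2 cells; signal reports phosphorylation of biotinylated GST-cJun 1-79 at Ser73 with 10 µM ATP; on the % scale 0 is the no-effect control and ±100 the full control effect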)
In short: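 HepG2 lysate (IL-1b/TNFa pre-activated) + biotin-GST-cJun 1-79 + anti-pSer73 cJun; cpd titration, 15 min RT; ATP 10 uM start; Tris pH 7.6, MgCl2, DTT, vanadate; beads in EDTA buffer; AlphaScreen.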

[8] = target: 3',5'-cyclic-AMP phosphodiesterase 4B (Homo sapiens) (UniProt Q07343); assay: qHTS Assay for Inhibitors of PDE-IV (AID 607; active means well fitted activation curve with a large enough effect in the main read-out, with a control signal flat, not every such curve was filed as active; further: % of control where 0% means no effect)
Chain of 3',5'-cyclic-AMP phosphodiesterase 4B (Homo sapiens) (Q07343 whole entry, looked up): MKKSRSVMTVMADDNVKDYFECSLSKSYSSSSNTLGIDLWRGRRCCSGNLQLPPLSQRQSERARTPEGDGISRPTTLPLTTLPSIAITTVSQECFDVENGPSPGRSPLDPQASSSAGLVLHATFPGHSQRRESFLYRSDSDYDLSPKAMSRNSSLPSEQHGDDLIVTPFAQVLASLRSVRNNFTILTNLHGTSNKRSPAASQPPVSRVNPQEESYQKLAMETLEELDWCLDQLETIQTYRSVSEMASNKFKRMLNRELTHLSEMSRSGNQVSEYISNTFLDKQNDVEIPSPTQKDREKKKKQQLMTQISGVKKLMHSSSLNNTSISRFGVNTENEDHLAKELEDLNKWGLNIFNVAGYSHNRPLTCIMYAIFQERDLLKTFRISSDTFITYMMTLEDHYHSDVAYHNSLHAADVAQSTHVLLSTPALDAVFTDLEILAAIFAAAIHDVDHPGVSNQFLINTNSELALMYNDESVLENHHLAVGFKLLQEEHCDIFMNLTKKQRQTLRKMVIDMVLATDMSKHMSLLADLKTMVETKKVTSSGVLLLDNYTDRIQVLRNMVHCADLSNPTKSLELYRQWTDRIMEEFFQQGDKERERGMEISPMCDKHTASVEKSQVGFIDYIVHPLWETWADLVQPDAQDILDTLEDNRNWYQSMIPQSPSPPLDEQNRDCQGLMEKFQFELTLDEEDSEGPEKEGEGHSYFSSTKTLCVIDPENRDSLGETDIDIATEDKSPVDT
In short: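 The readout is membrane depolarisation from a cAMP-sensing CNG channel, detected with a potential dye at ex 535/em 590. Cells were HEK293-derived (endogenous PDE-IV) at 1000 cells/well, titrated up to 22.9 uM final.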

[9] = qHTS Assay for Lipid Storage Modulators (AID 1519; calls by dose curve); details: Drosophila S3 cells, BODIPY lipid droplet/cell ratio, laser cytometry, cells loaded with oleic acid
In short: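 Cells seeded at 5,000 per well were treated with compounds over a concentration series and loaded with oleic acid (400 uM, as added). Lipid droplet fluorescence (488 nm excitation, 500-530 nm channel) was read by laser-scanning cytometry and normalized to 20 uM Triacsin C.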

[10] = target: ATP-dependent 6-phosphofructokinase (Trypanosoma brucei brucei) (UniProt O15648); assay: qHTS Assay to Find Inhibitors of T. brucei phosphofructokinase: hit validation (AID 492961)
Chain of ATP-dependent 6-phosphofructokinase (Trypanosoma brucei brucei) (O15648 whole entry, looked up): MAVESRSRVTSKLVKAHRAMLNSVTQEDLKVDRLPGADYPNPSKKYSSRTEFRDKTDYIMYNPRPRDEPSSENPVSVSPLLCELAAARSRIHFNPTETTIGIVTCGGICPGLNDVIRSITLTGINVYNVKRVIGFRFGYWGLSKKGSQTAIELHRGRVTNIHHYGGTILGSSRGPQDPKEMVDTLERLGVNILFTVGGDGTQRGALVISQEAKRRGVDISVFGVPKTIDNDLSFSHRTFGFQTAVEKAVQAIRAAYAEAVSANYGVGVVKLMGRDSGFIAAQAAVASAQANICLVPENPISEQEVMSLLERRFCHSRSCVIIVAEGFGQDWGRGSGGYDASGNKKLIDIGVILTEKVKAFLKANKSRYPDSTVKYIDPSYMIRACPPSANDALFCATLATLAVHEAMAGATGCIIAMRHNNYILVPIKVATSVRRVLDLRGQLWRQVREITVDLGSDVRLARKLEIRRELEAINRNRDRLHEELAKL
In short: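 Compounds titrated; %activity normalized to 0x and 1x enzyme controls, curve-fitted. Readout: ADP-Glo luminescence after 45 min room-temperature reaction of 1.25 nM PFK, 0.1 mM ATP, 0.5 mM F6P, pH 8.0.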

[11] = target: Ubiquitin carboxyl-terminal hydrolase 1 (Homo sapiens) (UniProt O94782); assay: Inhibitors of USP1/UAF1: Pilot qHTS (AID 504865);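 further: rhodamine fluorescence freed from ubiquitin-rhodamine substrate followed over time; top concentration of the series differs between compounds; on the % scale 0 is the no-effect control and ±100 the full control effect; nearly all actives have a fitted effect of over 35% in size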
Chain of Ubiquitin carboxyl-terminal hydrolase 1 (Homo sapiens) (O94782 whole entry, looked up): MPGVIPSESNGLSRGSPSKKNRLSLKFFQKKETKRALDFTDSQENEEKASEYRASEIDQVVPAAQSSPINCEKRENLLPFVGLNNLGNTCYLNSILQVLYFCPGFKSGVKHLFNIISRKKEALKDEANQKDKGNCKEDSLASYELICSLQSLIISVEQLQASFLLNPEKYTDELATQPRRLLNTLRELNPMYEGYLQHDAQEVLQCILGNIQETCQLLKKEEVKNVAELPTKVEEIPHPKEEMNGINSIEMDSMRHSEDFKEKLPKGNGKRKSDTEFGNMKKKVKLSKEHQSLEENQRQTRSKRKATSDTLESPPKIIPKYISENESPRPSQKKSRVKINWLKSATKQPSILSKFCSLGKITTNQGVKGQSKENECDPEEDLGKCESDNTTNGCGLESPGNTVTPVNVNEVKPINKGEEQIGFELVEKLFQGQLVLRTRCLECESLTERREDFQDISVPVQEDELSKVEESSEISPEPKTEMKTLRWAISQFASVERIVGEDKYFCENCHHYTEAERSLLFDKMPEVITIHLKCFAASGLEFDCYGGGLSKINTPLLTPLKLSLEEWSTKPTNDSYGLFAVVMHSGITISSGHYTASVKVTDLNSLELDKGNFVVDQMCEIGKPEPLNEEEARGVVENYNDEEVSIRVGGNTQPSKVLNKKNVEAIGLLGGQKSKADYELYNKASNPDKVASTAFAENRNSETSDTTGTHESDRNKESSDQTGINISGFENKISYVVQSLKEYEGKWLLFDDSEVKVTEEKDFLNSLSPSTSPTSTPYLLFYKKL
In short: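 In 50mM HEPES pH 7.8 containing 0.5mM EDTA, 1mM TCEP, 0.1 mg/ml BSA and 0.01% Tween-20, 1nM USP1/UAF1 is exposed to compound for 15 min, then Ub-Rho (150nM final) is added and fluorescence is read over time.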

[12] = target: Luciferin 4-monooxygenase (Photinus pyralis) (UniProt P08659); assay: Biochemical firefly luciferase enzyme assay for NPC (AID 624030);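 further: purified P. pyralis luciferase at 10 nM with luciferin and ATP substrate; 0% = DMSO and -100% = full luciferase inhibition by PTC124 control; nearly all actives have a fitted effect of over 70% in size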
Chain of Luciferin 4-monooxygenase (Photinus pyralis) (P08659 whole entry, looked up): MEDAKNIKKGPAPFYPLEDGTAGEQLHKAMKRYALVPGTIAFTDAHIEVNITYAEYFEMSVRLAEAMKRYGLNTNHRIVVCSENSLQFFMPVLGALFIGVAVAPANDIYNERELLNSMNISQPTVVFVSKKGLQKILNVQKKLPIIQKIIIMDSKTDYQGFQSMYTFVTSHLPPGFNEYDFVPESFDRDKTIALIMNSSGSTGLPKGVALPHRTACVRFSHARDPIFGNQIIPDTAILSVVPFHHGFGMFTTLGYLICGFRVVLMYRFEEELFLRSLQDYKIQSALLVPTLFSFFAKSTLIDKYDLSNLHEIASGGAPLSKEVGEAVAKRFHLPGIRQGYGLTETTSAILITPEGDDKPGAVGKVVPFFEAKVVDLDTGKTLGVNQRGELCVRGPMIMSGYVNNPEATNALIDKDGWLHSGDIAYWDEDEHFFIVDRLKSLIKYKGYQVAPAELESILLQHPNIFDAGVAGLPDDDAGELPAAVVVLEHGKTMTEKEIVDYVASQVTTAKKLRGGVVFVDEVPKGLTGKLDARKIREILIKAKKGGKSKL
In short: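 Purified P. pyralis luciferase at 10 nM in 50 mM Tris Acetate (final), luminescence read within 5 minutes of enzyme addition to compounds. Activity normalised to PTC124 versus DMSO; concentration-response curves classed by r2, magnitude and activity.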

[13] = S16 Schwann cell viability assay (CellTiter-Glo assay) (AID 624031);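 further: native untransfected S16 rat Schwann cells; cellular ATP luminescence as a viability measure; plate controls were DMSO-treated cells for no effect and cell-free wells for full effect; nearly all actives have a fitted effect of over 70% in size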
In short: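 Following overnight culture in 10% FBS DMEM, parental S16 rat Schwann cells are dosed for 24 h at 37 °C. Viability is read as CellTiter-Glo luminescence and expressed as % activity relative to DMSO (0%) and no-cell wells.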

[14] = S16 Schwann cell PMP22 intronic element firefly luciferase assay (AID 624032);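 further: plate controls were DMSO for no effect and PTC124 positive control mean for full effect; nearly all actives have a fitted effect of over 30% in size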
In short: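 Rat S16 Schwann cells stably carrying firefly luciferase driven by a PMP22 intronic element, in 10% FBS, treated 24 h at 37 C. ONE-Glo luminescence normalized to PTC124 control and DMSO (0%); curves classed by r2, magnitude and activity.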

[15] = qHTS profiling for inhibitors of Plasmodium falciparum proliferation (AID 504749);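 further: 0% = DMSO vehicle and full inhibition = artemisinin control; nearly all actives have a fitted effect of over 60% in size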; details: P. falciparum in erythrocytes, SYBR Green DNA, 72 h, at 12.8 µM (top of the series)
In short: (§1)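 SYBR Green fluorescence (ex 485 nm, em 535 nm) reports parasite DNA after 72 h compound exposure of infected red cells at 0.3% parasitemia, 2.5% hematocrit; signal normalized to 0.29 uM artemisinin and vehicle wells.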

[16] = system: 3D7; assay: as above; details: P. falciparum in erythrocytes, SYBR Green DNA, 72 h; series mostly up to 12.8 µM
In short: as §1

[17] = system: 7G8; assay: as above; details: P. falciparum in erythrocytes, SYBR Green DNA, 72 h; series mostly up to 12.8 µM
In short: as §1

[18] = system: AA1029; assay: as above; details: P. falciparum in erythrocytes, SYBR Green DNA, 72 h; series mostly up to 12.8 µM
In short: as §1

[19] = system: AS120; assay: as above; details: P. falciparum in erythrocytes, SYBR Green DNA, 72 h; series mostly up to 28.7 µM
In short: as §1

[20] = system: ATS189; assay: as above; details: P. falciparum in erythrocytes, SYBR Green DNA, 72 h; series mostly up to 12.8 µM
In short: as §1

[21] = system: ATS95; assay: as above; details: P. falciparum in erythrocytes, SYBR Green DNA, 72 h; series mostly up to 12.8 µM
In short: as §1

[22] = system: C2A; assay: as above; details: P. falciparum in erythrocytes, SYBR Green DNA, 72 h; series mostly up to 12.8 µM
In short: as §1

[23] = system: CP185; assay: as above; details: P. falciparum in erythrocytes, SYBR Green DNA, 72 h; series mostly up to 12.8 µM
In short: as §1

[24] = system: CP191; assay: as above; details: P. falciparum in erythrocytes, SYBR Green DNA, 72 h; series mostly up to 12.8 µM
In short: as §1

[25] = system: CP194; assay: as above; details: P. falciparum in erythrocytes, SYBR Green DNA, 72 h; series mostly up to 12.8 µM
In short: as §1

[26] = system: CP201; assay: as above; details: P. falciparum in erythrocytes, SYBR Green DNA, 72 h; series mostly up to 12.8 µM
In short: as §1

[27] = system: CP203; assay: as above; details: P. falciparum in erythrocytes, SYBR Green DNA, 72 h; series mostly up to 12.8 µM
In short: as §1

[28] = system: CP211; assay: as above; details: P. falciparum in erythrocytes, SYBR Green DNA, 72 h; series mostly up to 12.8 µM
In short: as §1

[29] = system: CP215; assay: as above; details: P. falciparum in erythrocytes, SYBR Green DNA, 72 h; series mostly up to 28.7 µM
In short: as §1

[30] = system: CP217; assay: as above; details: P. falciparum in erythrocytes, SYBR Green DNA, 72 h; series mostly up to 12.8 µM
In short: as §1

[31] = system: CP237; assay: as above; details: P. falciparum in erythrocytes, SYBR Green DNA, 72 h; series mostly up to 12.8 µM
In short: as §1

[32] = system: CP238; assay: as above; details: P. falciparum in erythrocytes, SYBR Green DNA, 72 h; series mostly up to 12.8 µM
In short: as §1

[33] = system: CP247; assay: as above; details: P. falciparum in erythrocytes, SYBR Green DNA, 72 h; series mostly up to 12.8 µM
In short: as §1

[34] = system: CP250; assay: as above; details: P. falciparum in erythrocytes, SYBR Green DNA, 72 h; series mostly up to 12.8 µM
In short: as §1

[35] = system: CP252; assay: as above; details: P. falciparum in erythrocytes, SYBR Green DNA, 72 h; series mostly up to 12.8 µM
In short: as §1

CN[C@@H]1[C@H](O[C@@H]2O[C@H](CO)[C@@H](N)[C@H](O)[C@@H]2O)O[C@H]2C[C@@H](N)[C@@H](O[C@H]3[C@@H](O)[C@H](O)[C@H](N)C[C@@H]3N)O[C@H]2[C@H]1O
inactive: activity change, negative = inhibition [1] 3.97% [at 17.2 µM] | Potency [2] | activity change, negative = inhibition [3] -18% [at 17.2 µM] | activity, negative = inhibition [4] -2.35% [at 17.2 µM] | Potency [5] > 20.6 µM | Potency [6] > 20.6 µM | Potency [7] | Potency [8] | activity change, negative = inhibition ([9]; at 25.7 µM (top of the series)) -1.23% | outcome [10] | Potency [11] | outcome [12] | Potency [13] | Potency [14] | activity, negative = inhibition ([15]; parasite line A) -1.02% | activity, negative = inhibition ([15]; parasite line B) -5.91% | Potency [16] | Potency [17] | Potency [18] | Potency [19] | Potency [20] | Potency [21] | Potency [22] | Potency [23] | Potency [24] | Potency [25] | Potency [26] | Potency [27] | Potency [28] | Potency [29] | Potency [30] | Potency [31] | Potency [32] | Potency [33] | Potency [34] | Potency [35]
-11.9%: max response ([9]; measured here: lipid channel max response)
-10.4%: max response ([9]; measured here: cell count channel max response)
